In PubChem BioAssay (NCATS) one finds Potency, outcome and activity change, negative = cytotoxicity data, which are given here for 25 molecules.

Inconclusive results are not listed. A number with no mark means an inactive call. Activity calls are given as the source filed them. Calls follow the shape of the dose curve; as a rule, active = well fitted curve in the direction sought with a large enough effect; inconclusive = small, poorly fitted or top-dose-only effect, or another doubt; inactive = no such curve, though single readings can be large; an effect the other way counts as inactive or inconclusive. Where a SMILES comes first, the peptide text is derived from it. Bridges are numbered along the chain shown (N, C = ends). [ ]: non-standard residue; d: D form. The star is where a group is joined. X1 = CCC(C)C(N)C1=NC(C(=O)*)CS1; PhLac = O=C(O)[CH](O)Cc1ccccc1; NMeV = CN[CH](C(=O)O)C(C)C; dOrn = NCCC[C@@H](N)C(=O)O; 2Abz = Nc1ccccc1C(=O)O

Experiment [1] is described as follows: P-glycoprotein substrates identified in KB-3-1 adenocarcinoma cell line, qHTS therapeutic library screen (AID 1346986). Also: nearly all actives have a fitted effect of over 60% in size. An outline of the steps:
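Counter-screen: cherry-picked hits retested in the KB pair and in HEK-293 pcDNA/MDR-19 cells ± tariquidar. Primary screen used 72 h CellTiter-Glo viability in KB-3-1 and KB-8-5-11.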
Background: Quantitative high-throughput screening tests each substance at several concentrations.

Experiment [2] is described as follows: P-glycoprotein substrates identified in KB-8-5-11 adenocarcinoma cell line, qHTS therapeutic library screen (AID 1346987). Also: nearly all actives have a fitted effect of over 65% in size. As to activity change, negative = cytotoxicity: series mostly up to about 44 µM; % is scaled to controls: 0 for no effect and ±100 for the full control effect. An outline of the steps:
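P-gp-mediated resistance screen: KB-8-5-11 cells treated 72 h with compounds in dose-response. CellTiter-Glo viability.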

For the molecule `C/C(=C\CCC(C)(O)c1ccc(C)cc1)C(=O)O` (stereo not given), the Potency entry in experiment [1] and in experiment [2] was “inactive” in each case.

Take `C=C1C(O[C@@H]2O[C@H](CO)[C@@H](O)[C@H](O)[C@@H]2O)CC2C(C)(C)C(O)CCC2(C)C1CC/C(C)=C\CO` (stereo not given in full): the Potency entry in experiment [1] and in experiment [2] was “inactive” each time.

For `CC(CCC1(O)OC2CC3C4CCC5CC(O[C@@H]6O[C@H](CO)[C@@H](O)[C@H](O)[C@H]6O[C@@H]6OC[C@@H](O)[C@H](O)[C@H]6O)C(O)CC5(C)C4CCC3(C)C2C1C)CO[C@@H]1O[C@H](CO)[C@@H](O)[C@H](O)[C@H]1O` (stereo not given in full), the outcome in experiment [1] and in experiment [2] was “inactive [at 9.29 µM]” in each case.

For `CO[C@@H]1COCC[C@@H]1N[C@@H]1CC[C@@](C(=O)N2CCc3ncc(C(F)(F)F)cc3C2)(C(C)C)C1`, the Potency result in experiment [1] and in experiment [2] was “inactive” throughout.

As for `NCCOCCOCCNC(=O)Cc1ccc(Nc2nc(NCc3ccc(F)cc3)nc(NCC3CCCCC3)n2)cc1`, the Potency result in experiment [1] and in experiment [2] was “inactive” each time.

With `CC(C)C(C(=O)N1CCCC1C(=O)O)N(C)C(=O)C(O)Cc1ccccc1` (stereo not given) (H-[PhLac]-[NMeV]-Pro-OH; configuration not given here), the Potency result in experiment [1] and in experiment [2] was “inactive” throughout.

As to `CCC(C)C1NC(=O)C2CCCN2C(=O)C(C(C)C)NC(=O)c2ccccc2NC(=O)C(Cc2ccc(O)cc2)NC(=O)C(C)NC(=O)C(C(C)O)NC1=O` (stereo not given) (cyclo([2Abz]VPITAY); configuration not given here), the Potency entry in experiment [1] and in experiment [2] was “inactive” each time.

For the molecule `CCC1CC2C(C)=CC3CCCCC3C2(C)C2(OC(=O)C(C)(O)OC2=O)O1` (stereo not given), the Potency entry in experiment [1] and in experiment [2] was “inactive” throughout.

Turning to `COC12CC3C(C(C)C1=CC(=O)O2)C(O)C(OC(C)=O)C1C(C)(C)C(OC(C)=O)CCC31C` (stereo not given), the Potency entry in experiment [1] and in experiment [2] was “inactive” in each case.

Take `CNC(=O)c1ccc2cc([C@@]3(O)CCn4cncc43)ccc2c1`: the Potency result in experiment [1] and in experiment [2] was “inactive” in each case.

Consider `CCN[C@@H]1C[C@H](N)[C@@H](O[C@H]2OC(CN)=CC[C@H]2N)[C@H](O)[C@H]1O[C@H]1OC[C@](C)(O)[C@H](NC)[C@H]1O`, for which the Potency entry in experiment [1] and in experiment [2] was “inactive” in each case.

With `C=C1CCC[C@]2(C)C[C@]3(O)OC(=O)C(C)=C3C[C@@H]12`, the Potency entry in experiment [1] and in experiment [2] was “inactive” throughout.

As for `C[C@@H]1CC[C@H]2C(C)(C)[C@H](O)[C@H](O)C[C@]2(C)[C@@]12Cc1c(O)cc3c(c1O2)CNC3=O`, the Potency entry in experiment [1] and in experiment [2] was “inactive” throughout.

In the case of `C=C1CC23CC1(O)CCC2C1=CC2OC(=O)C(C)(C2O)C1C3C(=O)O` (stereo not given), the Potency entry in experiment [1] and in experiment [2] was “inactive” each time.

On to `C=CC(C)(O)CC/C=C(\C)C(=O)OC1CC2(C(=O)O)CCC3(C)C(=CCC4C5(C)CCC(OC6OC(COC7OCC(O)C(O)C7O)C(O)C(OC7OCC(O)C(O)C7O)C6OC6OC(CO)C(O)C(O)C6OC6OCC(O)C(O)C6O)C(C)(C)C5CCC43C)C2CC1(C)C` (stereo not given), for which the outcome in experiment [1] and in experiment [2] was “inactive [at 9.29 µM]” each time.

For the molecule `CC(/C=C/C1(O)C(C)(C)CC(O)CC1(C)O)OC1OC(CO)C(O)C(O)C1O` (stereo not given), the Potency result in experiment [1] and in experiment [2] was “inactive” in each case.

Regarding `CCC(C)C(N)C1=NC(C(=O)N[C@@H](CC(C)C)C(=O)N[C@H](CCC(=O)O)C(=O)N[C@H](C(=O)N[C@H]2CCCCNC(=O)[C@H](CC(N)=O)NC(=O)[C@@H](CC(=O)O)NC(=O)[C@H](Cc3cnc[nH]3)NC(=O)[C@@H](Cc3ccccc3)NC(=O)[C@H]([C@@H](C)CC)NC(=O)[C@@H](CCCN)NC2=O)[C@@H](C)CC)CS1` (stereo not given in full) (X1-L[dE]IK[dOrn]I[dF]H[dD]N; lactam 4-C), the Potency result in experiment [1] and in experiment [2] was “inactive” each time.

Consider `COc1cc(-c2cccc(O)c2)cc2c1OCO2`, for which the Potency entry in experiment [1] and in experiment [2] was “inactive” each time.

As for `C[C@@H]1O[C@@H](O[C@@H]2[C@@H](O)[C@H](O[C@@H]3[C@@H](O)[C@@H](O)[C@H](O[C@H]4[C@H](OC(=O)[C@]56CCC(C)(C)C[C@H]5C5=CCC7[C@@]8(C)C[C@H](O)[C@H](O[C@@H]9O[C@@H](C)[C@H](O)[C@@H](O)[C@H]9O)[C@@](C)(CO)C8CC[C@@]7(C)[C@]5(C)C[C@H]6O)O[C@H](C)[C@H](O)[C@@H]4O)O[C@H]3C)OC[C@H]2O)[C@H](O)[C@H](O)[C@H]1O` (stereo not given in full), the outcome in experiment [1] is “inactive [at 9.29 µM]”. In experiment [2], the activity change, negative = cytotoxicity is 4.66% [at 9.29 µM].

For the molecule `C[C@H]1CN(C[C@H](Cc2ccccc2)C(=O)NCC(=O)O)CC[C@@]1(C)c1cccc(O)c1`, the Potency result in experiment [1] and in experiment [2] was “inactive” each time.

For the molecule `CC1=CCC2C(C)(CO)CCCC2(CO)C1CO` (stereo not given), the Potency entry in experiment [1] and in experiment [2] was “inactive” throughout.

Turning to `CC(C)NC[C@H](O)COc1ccc(CCOCC2CC2)cc1`, the Potency result in experiment [1] and in experiment [2] was “inactive” in each case.

As to `O=C(O[C@@H]1O[C@H](CO)[C@@H](O)[C@H](O)[C@H]1O)c1c(O)cc(O)cc1/C=C/c1ccccc1`, the Potency result in experiment [1] and in experiment [2] was “inactive” in each case.

In the case of `CC1=CC(=O)CC(C)(C)C1(O)CCC(C)O` (stereo not given), the Potency result in experiment [1] and in experiment [2] was “inactive” in each case.

As to `OCC1=CC[C@@H]2C=CO[C@@H](O[C@@H]3O[C@H](CO)[C@@H](O)[C@H](O)[C@H]3O)[C@H]12`, the Potency entry in experiment [1] and in experiment [2] was “inactive” throughout.
